Experimental findings from publication PMC7862700, “An all-to-all approach to the identification of sequence-specific readers for epigenetic DNA modifications on cytosine” are described below.

What all share (assay): DAPPL (digital affinity profiling via proximity ligation, sequencing); 10 mM Tris-HCl pH 7.5, 50 mM NaCl, 1 mM DTT, 4% glycerol, room temperature, 30 min; GST-TFs on glutathione beads, 16-mer random dsDNA library, 0.1% formaldehyde crosslink after washing; high values mean tight binding
Conditions in all cases: protein: recombinant; tags: N-terminal GST; dsDNA, one strand shown

The target of one test is T1, ERF (Homo sapiens, UniProt P50548 1-548).
T1 sequence: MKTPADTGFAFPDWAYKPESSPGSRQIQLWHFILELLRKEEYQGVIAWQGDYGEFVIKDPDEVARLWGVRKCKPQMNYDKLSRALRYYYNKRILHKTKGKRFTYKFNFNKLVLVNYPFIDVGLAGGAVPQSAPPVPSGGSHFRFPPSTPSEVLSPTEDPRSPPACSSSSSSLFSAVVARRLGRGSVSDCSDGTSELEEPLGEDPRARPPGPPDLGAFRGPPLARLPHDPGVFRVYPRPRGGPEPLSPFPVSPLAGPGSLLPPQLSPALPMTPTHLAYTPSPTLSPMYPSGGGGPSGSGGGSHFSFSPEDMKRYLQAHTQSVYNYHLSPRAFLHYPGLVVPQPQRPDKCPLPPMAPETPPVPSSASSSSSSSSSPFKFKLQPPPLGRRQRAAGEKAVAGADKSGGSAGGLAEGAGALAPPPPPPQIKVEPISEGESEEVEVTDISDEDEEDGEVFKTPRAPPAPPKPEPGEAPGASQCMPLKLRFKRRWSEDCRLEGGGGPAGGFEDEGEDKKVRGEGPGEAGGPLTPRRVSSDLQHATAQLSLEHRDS
The method, boiled down:
(§1)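 Pools of DNA-barcoded human transcription factors, expressed in yeast as GST fusions on glutathione beads and combined with a tag-only sample, were incubated with 200 nmole of a 16-mer random double-stranded DNA library. Incubation took 30 min at room temperature in Tris/NaCl/DTT/glycerol buffer and was followed by washing, 0.1% formaldehyde crosslinking, proximity ligation (BsaI/T4 ligase, 1 h, 37 °C), PCR amplification and sequencing on an Illumina NextSeq500. Binding signal is the ratio of a hexamer's read frequency for a factor to its frequency for the tag-only sample.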

The next test has as its target T2, ETV3L (Homo sapiens, UniProt Q6ZN32 1-361).
T2 sequence: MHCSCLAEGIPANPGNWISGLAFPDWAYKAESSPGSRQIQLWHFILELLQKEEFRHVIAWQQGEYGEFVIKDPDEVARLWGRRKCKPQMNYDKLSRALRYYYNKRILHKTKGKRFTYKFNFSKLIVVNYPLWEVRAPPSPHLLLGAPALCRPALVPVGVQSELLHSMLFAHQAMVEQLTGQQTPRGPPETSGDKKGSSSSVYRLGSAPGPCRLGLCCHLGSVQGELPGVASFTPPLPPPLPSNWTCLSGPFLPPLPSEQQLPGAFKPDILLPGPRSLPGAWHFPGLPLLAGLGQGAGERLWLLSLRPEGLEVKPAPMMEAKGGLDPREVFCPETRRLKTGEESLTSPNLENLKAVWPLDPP
The method, boiled down: as §1

A further test deals with T3, ETS2 (Homo sapiens, UniProt P15036 1-469).
T3 sequence: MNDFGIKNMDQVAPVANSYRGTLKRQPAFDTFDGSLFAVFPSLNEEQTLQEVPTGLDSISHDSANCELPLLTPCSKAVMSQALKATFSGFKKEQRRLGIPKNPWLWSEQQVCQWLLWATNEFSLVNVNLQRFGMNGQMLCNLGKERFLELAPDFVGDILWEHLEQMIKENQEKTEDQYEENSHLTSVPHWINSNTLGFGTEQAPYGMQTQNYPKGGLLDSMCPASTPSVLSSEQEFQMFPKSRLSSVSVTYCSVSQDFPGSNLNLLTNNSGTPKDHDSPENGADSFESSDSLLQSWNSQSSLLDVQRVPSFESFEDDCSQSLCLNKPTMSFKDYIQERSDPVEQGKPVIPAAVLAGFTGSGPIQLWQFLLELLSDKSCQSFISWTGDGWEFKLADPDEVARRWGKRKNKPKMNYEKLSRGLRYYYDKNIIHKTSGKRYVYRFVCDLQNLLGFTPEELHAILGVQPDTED
The method, boiled down:
as §1

In another test the target is T4, SPDEF (Homo sapiens, UniProt O95238 1-335).
T4 sequence: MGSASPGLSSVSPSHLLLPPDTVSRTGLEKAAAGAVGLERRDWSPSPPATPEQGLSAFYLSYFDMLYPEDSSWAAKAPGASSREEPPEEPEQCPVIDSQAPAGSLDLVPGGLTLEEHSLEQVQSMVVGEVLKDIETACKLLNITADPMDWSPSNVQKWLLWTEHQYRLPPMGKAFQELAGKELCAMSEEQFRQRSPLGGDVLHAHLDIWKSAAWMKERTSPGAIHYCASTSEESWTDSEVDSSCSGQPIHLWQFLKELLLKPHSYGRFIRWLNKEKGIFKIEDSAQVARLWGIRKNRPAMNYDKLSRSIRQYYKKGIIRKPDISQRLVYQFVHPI
The method, boiled down: as §1

The target in the next test is T5, ETV7 (Homo sapiens, UniProt Q9Y603 1-341).
T5 sequence: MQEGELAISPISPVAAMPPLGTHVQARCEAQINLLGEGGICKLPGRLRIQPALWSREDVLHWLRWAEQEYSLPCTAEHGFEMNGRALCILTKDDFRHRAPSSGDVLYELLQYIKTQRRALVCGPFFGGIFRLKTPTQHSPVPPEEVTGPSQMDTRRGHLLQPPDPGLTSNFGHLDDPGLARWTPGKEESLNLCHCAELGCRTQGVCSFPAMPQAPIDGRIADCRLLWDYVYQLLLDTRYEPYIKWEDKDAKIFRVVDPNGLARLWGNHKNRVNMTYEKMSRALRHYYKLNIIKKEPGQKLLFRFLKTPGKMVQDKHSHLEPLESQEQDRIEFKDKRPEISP
The method, boiled down:
as §1

A further test has as its target T6, ELF5 (Homo sapiens, UniProt Q9UKW6-2 1-255).
T6 sequence: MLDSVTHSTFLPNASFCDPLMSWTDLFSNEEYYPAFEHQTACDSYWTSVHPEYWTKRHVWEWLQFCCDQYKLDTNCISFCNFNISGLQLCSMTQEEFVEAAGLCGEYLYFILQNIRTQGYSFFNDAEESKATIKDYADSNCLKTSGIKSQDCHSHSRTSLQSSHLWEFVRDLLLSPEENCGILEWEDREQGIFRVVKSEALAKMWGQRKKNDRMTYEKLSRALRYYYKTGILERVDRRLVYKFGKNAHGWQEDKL
The method, boiled down: as §1

Another test concerns the target T7, ETV3 (Homo sapiens, UniProt P41162-2 1-143).
T7 sequence: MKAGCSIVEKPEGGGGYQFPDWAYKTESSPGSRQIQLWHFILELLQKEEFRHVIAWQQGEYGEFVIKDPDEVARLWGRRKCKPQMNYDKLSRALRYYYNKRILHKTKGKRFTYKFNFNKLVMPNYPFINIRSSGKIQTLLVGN
The method, boiled down:
as §1

The target in the next test is ETV6 (Homo sapiens, UniProt P41212 1-452). The method, boiled down:
as §1

Chain of ETV6 (P41212 whole entry): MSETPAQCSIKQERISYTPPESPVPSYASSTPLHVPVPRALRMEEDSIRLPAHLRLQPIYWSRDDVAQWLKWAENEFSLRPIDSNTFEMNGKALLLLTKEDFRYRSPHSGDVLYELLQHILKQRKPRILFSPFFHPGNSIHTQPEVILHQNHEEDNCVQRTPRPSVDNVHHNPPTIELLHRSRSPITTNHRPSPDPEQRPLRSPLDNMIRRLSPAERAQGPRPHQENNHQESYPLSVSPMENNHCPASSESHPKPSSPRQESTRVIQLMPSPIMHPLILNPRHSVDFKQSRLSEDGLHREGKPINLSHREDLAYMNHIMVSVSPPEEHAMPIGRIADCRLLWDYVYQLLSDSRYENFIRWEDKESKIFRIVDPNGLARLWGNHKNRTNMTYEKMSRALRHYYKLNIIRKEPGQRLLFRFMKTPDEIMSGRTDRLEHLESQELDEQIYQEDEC

As to ACCTGG, the binding signal is 1.17 fold enrichment (6-mer frequency, TF over GST control) with ERF; 1.33 fold enrichment (6-mer frequency, TF over GST control) with ETV3L; 1.26 fold enrichment (6-mer frequency, TF over GST control) with ETS2; 1.2 fold enrichment (6-mer frequency, TF over GST control) in the test with SPDEF; 1.29 fold enrichment (6-mer frequency, TF over GST control) with ETV7; 1.19 fold enrichment (6-mer frequency, TF over GST control) in the test with ELF5. In addition, the binding signal with ETV3 was 1.21 fold enrichment (6-mer frequency, TF over GST control); with ETV6, 1.28 fold enrichment (6-mer frequency, TF over GST control).

For GGATTT, the binding signal with ERF was 1.17 fold enrichment (6-mer frequency, TF over GST control); in the test with ETV3L it was 1.21 fold enrichment (6-mer frequency, TF over GST control); with ETS2, 1.24 fold enrichment (6-mer frequency, TF over GST control); with SPDEF, 1.57 fold enrichment (6-mer frequency, TF over GST control); with ETV7, 1.07 fold enrichment (6-mer frequency, TF over GST control); with ELF5, 1.38 fold enrichment (6-mer frequency, TF over GST control). Also, the binding signal is 1.21 fold enrichment (6-mer frequency, TF over GST control) in the test with ETV3 and 1.3 fold enrichment (6-mer frequency, TF over GST control) with ETV6.

As to CAAACC, the binding signal with ERF is 1.06 fold enrichment (6-mer frequency, TF over GST control); with ETV3L, 1.18 fold enrichment (6-mer frequency, TF over GST control); in the test with ETS2, 1.09 fold enrichment (6-mer frequency, TF over GST control); with SPDEF, 1.11 fold enrichment (6-mer frequency, TF over GST control); with ETV7, 1.02 fold enrichment (6-mer frequency, TF over GST control); with ELF5, 1.02 fold enrichment (6-mer frequency, TF over GST control). Also, the binding signal is 1.11 fold enrichment (6-mer frequency, TF over GST control) with ETV3 and 1.1 fold enrichment (6-mer frequency, TF over GST control) with ETV6.

As to TAAAGA, the binding signal in the test with ERF is 1.23 fold enrichment (6-mer frequency, TF over GST control); with ETV3L, 1.12 fold enrichment (6-mer frequency, TF over GST control); in the test with ETS2, 1.08 fold enrichment (6-mer frequency, TF over GST control); in the test with SPDEF, 1.04 fold enrichment (6-mer frequency, TF over GST control); in the test with ETV7, 1.08 fold enrichment (6-mer frequency, TF over GST control); in the test with ELF5, 1.05 fold enrichment (6-mer frequency, TF over GST control). In addition, the binding signal is 1.08 fold enrichment (6-mer frequency, TF over GST control) in the test with ETV3 and 1.06 fold enrichment (6-mer frequency, TF over GST control) with ETV6.

CAACAC: the binding signal with ERF is 1.16 fold enrichment (6-mer frequency, TF over GST control); with ETV3L, 1.13 fold enrichment (6-mer frequency, TF over GST control); with ETS2, 1.13 fold enrichment (6-mer frequency, TF over GST control); with SPDEF, 1.13 fold enrichment (6-mer frequency, TF over GST control); with ETV7, 1.13 fold enrichment (6-mer frequency, TF over GST control); with ELF5 it was 1.1 fold enrichment (6-mer frequency, TF over GST control). The binding signal is 1.15 fold enrichment (6-mer frequency, TF over GST control) in the test with ETV3 and 1.11 fold enrichment (6-mer frequency, TF over GST control) with ETV6.

On to CTTACT, for which the binding signal with ERF is 1.32 fold enrichment (6-mer frequency, TF over GST control); with ETV3L, 1.22 fold enrichment (6-mer frequency, TF over GST control); with ETS2, 1.26 fold enrichment (6-mer frequency, TF over GST control); in the test with SPDEF, 1.21 fold enrichment (6-mer frequency, TF over GST control); with ETV7, 1.18 fold enrichment (6-mer frequency, TF over GST control); with ELF5, 1.3 fold enrichment (6-mer frequency, TF over GST control). For the same sequence, the binding signal was 1.27 fold enrichment (6-mer frequency, TF over GST control) with ETV3 and 1.3 fold enrichment (6-mer frequency, TF over GST control) with ETV6.

For ACCCCA, the binding signal was 1.08 fold enrichment (6-mer frequency, TF over GST control) in the test with ERF; 1.09 fold enrichment (6-mer frequency, TF over GST control) with ETV3L; 1.15 fold enrichment (6-mer frequency, TF over GST control) with ETS2; 1.02 fold enrichment (6-mer frequency, TF over GST control) with SPDEF; 1.06 fold enrichment (6-mer frequency, TF over GST control) with ETV7; 1.04 fold enrichment (6-mer frequency, TF over GST control) with ELF5. In addition, the binding signal is 1.09 fold enrichment (6-mer frequency, TF over GST control) with ETV3 and 1.02 fold enrichment (6-mer frequency, TF over GST control) in the test with ETV6.

As for TTACGA, the binding signal in the test with ERF was 1.06 fold enrichment (6-mer frequency, TF over GST control); in the test with ETV3L, 1.18 fold enrichment (6-mer frequency, TF over GST control); in the test with ETS2, 1.14 fold enrichment (6-mer frequency, TF over GST control); in the test with SPDEF, 1.1 fold enrichment (6-mer frequency, TF over GST control); in the test with ETV7, 1.1 fold enrichment (6-mer frequency, TF over GST control); in the test with ELF5 it was 1.08 fold enrichment (6-mer frequency, TF over GST control). Further, the binding signal is 1.1 fold enrichment (6-mer frequency, TF over GST control) with ETV3 and 1.21 fold enrichment (6-mer frequency, TF over GST control) with ETV6.

On to CACCAC, for which the binding signal is 1.14 fold enrichment (6-mer frequency, TF over GST control) in the test with ERF; 1.19 fold enrichment (6-mer frequency, TF over GST control) with ETV3L; 1.15 fold enrichment (6-mer frequency, TF over GST control) with ETS2; 1.16 fold enrichment (6-mer frequency, TF over GST control) with SPDEF; 1.04 fold enrichment (6-mer frequency, TF over GST control) with ETV7; 1.11 fold enrichment (6-mer frequency, TF over GST control) with ELF5. Besides, the binding signal with ETV3 is 1.11 fold enrichment (6-mer frequency, TF over GST control); with ETV6 it was 1.14 fold enrichment (6-mer frequency, TF over GST control).
